Bioassay records: PubChem, several laboratories
The list is not random: actives were taken first. Their share in the collection is about 2.9%.
DAGLB inh: blocks human DAGLB lipase activity; Q8NCG7; inhibition, % at 5.17 µM; HEK293T DAGLB membrane lysate, EnzChek fluorogenic substrate; AID 504411; hit rate 0.059% among 340,000; in the data active = inhibition above about 34%;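 also: 0% = enzyme with vehicle and 100% = wells lacking enzyme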
Myeloid diff 2: promotes myeloid progenitor differentiation; ER-HoxA9 myeloid progenitors, lysozyme-GFP differentiation, flow cytometry; AID 624256; calls only at 10 µM; hit rate 1% among 360,000;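 active = normalized GFP-positive differentiation at or above the plate's own cutoff, the solvent-only control mean plus 3 SD; inconclusive = no clear call, values can overlap the other calls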;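 also: cells exposed to compound for four days before flow analysis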
HGIII-sPLA2 inh: Inhibits HGIII-sPLA2 liposome hydrolysis, primary screen. QFRET BODIPY PC-A2 liposome hydrolysis, fluorescence. inhibition, % at 12.2 µM. Q9NZ20. hit rate 0.56% among 370,000. AID 743126;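 active = inhibition above mean plus 3 SD of compounds lying within the high and low control bounds, cut at about 19% in these data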;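 also: 0% = median of test compound wells and 100% = no enzyme DMSO wells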
Target sequence (Q9NZ20 whole entry, looked up): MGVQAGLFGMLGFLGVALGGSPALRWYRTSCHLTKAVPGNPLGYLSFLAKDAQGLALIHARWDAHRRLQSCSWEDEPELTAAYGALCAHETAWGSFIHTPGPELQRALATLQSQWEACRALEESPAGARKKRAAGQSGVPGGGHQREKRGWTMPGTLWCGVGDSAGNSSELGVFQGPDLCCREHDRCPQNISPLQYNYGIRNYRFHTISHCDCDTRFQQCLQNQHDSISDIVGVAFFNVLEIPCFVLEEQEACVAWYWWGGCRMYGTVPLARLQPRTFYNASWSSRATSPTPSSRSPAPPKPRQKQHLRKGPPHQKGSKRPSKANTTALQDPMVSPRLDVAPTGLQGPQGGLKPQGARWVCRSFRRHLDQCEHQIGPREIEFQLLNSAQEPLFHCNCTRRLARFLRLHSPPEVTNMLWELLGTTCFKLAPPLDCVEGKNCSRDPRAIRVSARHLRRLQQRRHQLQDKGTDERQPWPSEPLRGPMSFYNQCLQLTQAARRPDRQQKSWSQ
ABHD5 PLIN5 PPI: inhibitors of human ABHD5-perilipin-5 interaction; AID 602281; Split G. princeps luciferase complementation, luminescence, 4 h; inhibition, % at 4 µM; hit rate 0.78% among 360,000;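 active = inhibition above the mean inhibition across every tested compound plus 3 SD, cut at about 22% in these data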;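 also: 0% = DMSO only wells and the 100% control is not disclosed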
Cardio protect: modulators protecting cardiomyocytes from myocardial damage | H9c2 cardiomyocytes, H2O2 injury protection, ATPLite, 2 h | protection from H2O2 cell death, % at 20 µM | hit rate 0.63% among 360,000;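 active = compounds giving at least 50% protection of heart cells from peroxide-induced death in the single-dose screen, raw or plate-pattern-corrected value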;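 also: 0% = DMSO wells with peroxide and 100% = DMSO wells without peroxide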
Rtt109 HAT inh: inhibitors of Candida albicans Rtt109/Vps75 histone acetyltransferase | Q5AAJ8 | purified Rtt109/Vps75, ThioGlo CoA-SH fluorescence, 4 h | inhibition, % at 34.9 µM | hit rate 0.16% among 330,000 | AID 540336;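 active = inhibition of at least 50% in every replicate; inconclusive = best replicate reaches 50% inhibition but some replicates fall short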
* hit, by the source's call; i = inactive; ? = inconclusive; . = no result given; + = active, no number.

SMILES | DAGLB inh | Myeloid diff 2 | HGIII-sPLA2 inh | ABHD5 PLIN5 PPI | Cardio protect | Rtt109 HAT inh
Cc1ccc(SCc2cc(=O)[nH]c(Nc3nc(C)c4ccc(C)cc4n3)n2)cc1 | -2 | i | -3 | 1 | 2 | 3
CN1/C(=C\C(=O)COC(=O)Cn2nnc(-c3ccccc3)n2)C(C)(C)c2ccccc21 | 7 | + | 0 | -6 | -18 | -3
CC(C)(C)C1C/C(=C/c2ccccn2)C(=O)/C(=C/c2ccccn2)C1 (centres undefined) | -3 | ? | . | 72* | -11 | 2
Cc1[nH]n(-c2ccccc2)c(=O)c1N=Nc1c(O)cc(S(=O)(=O)N(C)C)c2ccccc12 | 16 | ? | 31* | -2 | 15 | -22
COC(=O)[C@]12C[C@H](CC(=O)NCCC(C)C)C(=O)N(Cc3ccc4c(c3)OCO4)C1=C[C@H](C(C)C)O[C@@H]2C1CC1 | . | . | -8 | . | . | .
COc1ccc(S(=O)(=O)N2CCOCC2)cc1NC(=O)c1sccc1C | 1 | i | 11 | -2 | 3 | 0
N#C/C(C(=O)NCc1ccccc1)=C1/N=C(NC(=O)c2cccs2)c2ccccc21 | -1 | + | 1 | 2 | 4 | 5
CCCCS(=O)(=O)/C=C\C=C/S(=O)(=O)CCCC | -1 | ? | . | 84* | -34 | 149*
Cc1cccc(NS(=O)(=O)c2ccc(NC(=O)CN(c3cc([N+](=O)[O-])ccc3C)S(C)(=O)=O)cc2)c1 | 0 | ? | -106 | 32* | -4 | .
Cc1ccc(NC(=O)C(C)Sc2nnc(C)n2C2CC2)cc1S(=O)(=O)N1CCOCC1 (centres undefined) | 4 | i | -4 | 4 | -3 | 5
Cc1nc2ccc(C(=O)N/N=C/c3cc([N+](=O)[O-])ccc3O)cc2[nH]1 | 2 | i | -9 | 3 | 10 | -6
Cc1ccc(NC(=O)NC2=N/C(=C(/C#N)C(=O)N3CCCC3)c3ccccc32)cc1 | 1 | i | 11 | 0 | 70* | 7
Cc1ccc(NC(=S)Nc2ccc(F)cc2)cc1C | -1 | i | 9 | -8 | -10 | 50*
CCN(CC)C(=O)CSc1nnc([C@H](CCSC)NC(=O)OC(C)(C)C)o1 | 1 | i | -1 | -3 | -3 | 0
C(=NOCc1ccccc1)c1ccncc1 | -1 | i | 1 | -1 | -7 | -4
Brc1ccc(/C=N/Nc2ccc3ccccc3n2)cc1 | -5 | i | 16 | -8 | -11 | .
CC1(C(=O)Nc2ccc3c(c2)OCO3)CCN1C(=O)CC1CC1 (centres undefined) | . | i | -3 | 11 | 7 | .
N#CC1=C(N)Oc2cc(N)ccc2C1c1cc(Br)cs1 (centres undefined) | 2 | + | 9 | 15 | -4 | -2
CC(=O)c1ccc(C(=O)N2CCCC(CCC(=O)N(C)CCc3ccccn3)C2)s1 (centres undefined) | 3 | + | 1 | -7 | 3 | 2
COc1ccc(Cl)cc1NC(=O)C1CC(=O)N(C2CCCCC2)C1 (centres undefined) | 4 | + | -9 | 8 | 0 | 4
CCN(CC)c1ccc(/C=N/NC(=O)c2c(Cl)c(C)nn2C)cc1 | 2 | i | -3 | 2 | 5 | 0
CC(C)N1CC=C2C(C#N)=C(N)C(C#N)(C#N)C(c3ccccc3)C2C1 (centres undefined) | -2 | i | -22 | -8 | 22 | -48
O=C(CCc1nnc2ccc(NCc3ccccc3)nn12)NC1CCCC1 | 3 | i | 5 | -3 | 2 | -1
CCN(C(=O)COC(=O)CCCc1nc2ccccc2s1)c1c(N)n(Cc2ccccc2)c(=O)[nH]c1=O | 1 | i | -10 | 6 | -9 | 1
O=C(/C=C/c1ccccc1)CCN1CCCCC1 | -5 | i | -2 | 23* | -26 | 4
SMILES | DAGLB inh | Myeloid diff 2 | HGIII-sPLA2 inh | ABHD5 PLIN5 PPI | Cardio protect | Rtt109 HAT inh
COc1ccc(CNC(=O)c2ccc(Cl)c(S(=O)(=O)N3CCOCC3)c2)cc1OC | 1 | + | . | -1 | -17 | 0
CCCCNc1ccc2c3c(cccc13)C(=O)N(CCCC)C2=O | i | + | -179 | 16 | -3 | -7
COC(=O)C(=O)/C=C(\O)c1ccc(C)cc1 | 4 | i | 27* | 3 | 2 | 14
CC1=C(C(=O)Nc2ccccc2C(=O)NC2CCC(C)CC2)SCCO1 (centres undefined) | 1 | + | 6 | -7 | -2 | 5
CCOC(=O)C(C)N1C(=O)S/C(=C/c2ccc3c(c2)n(C)c(=O)n3C)C1=O (centres undefined) | -1 | i | 0 | 3 | 11 | 54*
COc1cc(CNc2ccc3[nH]c(=O)[nH]c3c2)cc(Br)c1OCc1ccc(F)cc1 | 2 | + | 4 | -2 | -1 | -4
O=C(CP(=O)(c1ccccc1)c1ccccc1)N/N=C/c1cc(Br)cc(Br)c1O | 2 | i | 7 | -4 | 71* | -17
COc1ccc(OC)c(NC(=O)c2ccc(CSc3ncccn3)cc2)c1 | 4 | i | -14 | -3 | 9 | 3
O=C(/C=C/c1ccccc1F)c1ccoc1 | -2 | i | 4 | 31* | 1 | 7
CC(C)C1Cc2c(sc(NC(=S)NC(=O)c3ccccc3)c2C#N)CO1 (centres undefined) | -2 | i | 6 | -6 | -2 | 2
Cc1cc(=O)n2[nH]c(N3C(=O)CCC3=O)nc2n1 | 3 | i | 2 | -4 | 5 | -2
COc1ccc(-c2oc3ccccc3c(=O)c2OC(C)=O)cc1 | -3 | i | -19 | 7 | 46 | 1
CN(C)C(=O)c1cccc(-c2cc(NC=O)c3ncc(-c4ccc(F)cc4)n3c2)c1 | . | i | 1 | 6 | 27 | .
CC(O)C(NS(=O)(=O)c1ccc(Cl)cc1)C(=O)OCC(=O)c1c[nH]c2ccccc12 (centres undefined) | 1 | i | -52 | 13 | -10 | 5
CN1CCN(S(=O)(=O)c2cccc(C(=O)N(Cc3ccccc3)c3ccccc3)c2)CC1 | -7 | ? | -16 | 9 | 4 | 56*
CCSc1nnc(N)s1 | 0 | i | 3 | 2 | 76* | -7
O=C1CS/C(=C/C(=O)c2ccccc2)N1 | -2 | i | -2 | -2 | 0 | 1
O=C(O)c1cccc(Nc2ccc([N+](=O)[O-])c3nonc23)c1 | 8 | i | 6 | 16 | 0 | 2
CCN1CCN(c2ccc(NC(=O)COc3ccccc3Cl)cc2)CC1 | 3 | i | 0 | -9 | 1 | 2
C=C[C@@H]1c2cccc(C)c2N(S(=O)(=O)c2ccc(C)cc2)[C@H](c2ccccc2)C1(C#N)S(=O)(=O)c1ccccc1 (some centres undefined) | -7 | i | 7 | 5 | -9 | 6
CCOc1cc(N2CCOCC2)c(OCC)cc1NC(=O)Cn1[nH]c(=O)c2ccccc2c1=O | 0 | i | -1 | -4 | 79* | -4
